Common to all, as to assay: DAPPL (digital affinity profiling via proximity ligation, sequencing); 10 mM Tris-HCl pH 7.5, 50 mM NaCl, 1 mM DTT, 4% glycerol, room temperature, 30 min; GST-TFs on glutathione beads, 16-mer random dsDNA library, 0.1% formaldehyde crosslink after washing; high values mean tight binding
One assay addresses T1, FLI1 (Homo sapiens, UniProt Q01543 1-452).
T1 sequence: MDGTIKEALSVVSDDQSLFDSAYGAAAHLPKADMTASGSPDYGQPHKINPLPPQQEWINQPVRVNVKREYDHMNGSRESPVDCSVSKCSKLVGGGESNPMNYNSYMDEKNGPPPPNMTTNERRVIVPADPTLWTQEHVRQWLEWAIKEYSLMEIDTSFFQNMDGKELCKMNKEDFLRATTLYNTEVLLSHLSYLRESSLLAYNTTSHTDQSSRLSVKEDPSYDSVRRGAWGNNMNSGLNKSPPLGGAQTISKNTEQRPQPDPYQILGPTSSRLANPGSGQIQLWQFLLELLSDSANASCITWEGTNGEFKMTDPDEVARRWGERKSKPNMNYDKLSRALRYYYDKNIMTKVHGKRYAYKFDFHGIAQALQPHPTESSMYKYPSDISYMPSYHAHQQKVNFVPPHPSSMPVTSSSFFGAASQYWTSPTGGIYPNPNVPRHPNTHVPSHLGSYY
Particulars: protein: recombinant; tags: N-terminal GST; dsDNA, one strand shown. In a few lines:
(§1)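 Sequencing on an Illumina NextSeq500 followed washing, crosslinking with 0.1% formaldehyde, proximity ligation (BsaI/T4 ligase, 1 h, 37 °C) and PCR amplification of pools that had been incubated for 30 min at room temperature with 200 nmole of a random double-stranded 16-mer DNA library in Tris/NaCl/DTT/glycerol buffer. Each pool held DNA-barcoded human transcription factors, expressed in yeast as GST fusions and captured on glutathione beads, plus a tag-only sample. Binding signal is a hexamer's read frequency for a factor divided by its frequency in the tag-only sample.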

In the next assay the target is T2, ELK1 (Homo sapiens, UniProt P19419 1-428).
T2 sequence: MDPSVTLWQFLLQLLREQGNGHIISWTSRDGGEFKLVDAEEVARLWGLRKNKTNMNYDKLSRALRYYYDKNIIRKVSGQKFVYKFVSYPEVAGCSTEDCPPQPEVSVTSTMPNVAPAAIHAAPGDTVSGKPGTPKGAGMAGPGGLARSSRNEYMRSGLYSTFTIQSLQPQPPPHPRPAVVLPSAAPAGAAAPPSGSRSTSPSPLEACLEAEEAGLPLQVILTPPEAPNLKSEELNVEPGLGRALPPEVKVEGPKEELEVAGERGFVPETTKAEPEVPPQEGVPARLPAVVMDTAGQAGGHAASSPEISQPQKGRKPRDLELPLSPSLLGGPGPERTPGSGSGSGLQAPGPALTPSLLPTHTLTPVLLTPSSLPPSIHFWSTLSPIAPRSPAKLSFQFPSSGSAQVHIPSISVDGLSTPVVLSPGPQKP
Particulars: protein: recombinant; tags: N-terminal GST; dsDNA, one strand shown. The procedure, abridged: as §1

The next assay addresses T3, GABPA (Homo sapiens, UniProt Q06546 1-454).
T3 sequence: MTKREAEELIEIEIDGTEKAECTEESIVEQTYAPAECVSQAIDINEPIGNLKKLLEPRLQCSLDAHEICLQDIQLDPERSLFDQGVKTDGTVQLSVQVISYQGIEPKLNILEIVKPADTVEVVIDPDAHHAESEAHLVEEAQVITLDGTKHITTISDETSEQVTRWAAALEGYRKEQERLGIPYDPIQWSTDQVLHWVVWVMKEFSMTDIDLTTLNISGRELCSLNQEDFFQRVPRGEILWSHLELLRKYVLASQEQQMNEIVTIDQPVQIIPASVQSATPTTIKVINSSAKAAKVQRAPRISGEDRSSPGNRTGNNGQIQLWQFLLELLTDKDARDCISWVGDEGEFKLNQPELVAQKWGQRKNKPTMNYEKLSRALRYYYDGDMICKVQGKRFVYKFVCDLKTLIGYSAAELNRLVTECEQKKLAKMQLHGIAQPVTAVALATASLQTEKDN
Particulars: protein: recombinant; tags: N-terminal GST; dsDNA, one strand shown. The procedure, abridged:
as §1

Another assay has as its target T4, ERG (Homo sapiens, UniProt P11308 1-479).
T4 sequence: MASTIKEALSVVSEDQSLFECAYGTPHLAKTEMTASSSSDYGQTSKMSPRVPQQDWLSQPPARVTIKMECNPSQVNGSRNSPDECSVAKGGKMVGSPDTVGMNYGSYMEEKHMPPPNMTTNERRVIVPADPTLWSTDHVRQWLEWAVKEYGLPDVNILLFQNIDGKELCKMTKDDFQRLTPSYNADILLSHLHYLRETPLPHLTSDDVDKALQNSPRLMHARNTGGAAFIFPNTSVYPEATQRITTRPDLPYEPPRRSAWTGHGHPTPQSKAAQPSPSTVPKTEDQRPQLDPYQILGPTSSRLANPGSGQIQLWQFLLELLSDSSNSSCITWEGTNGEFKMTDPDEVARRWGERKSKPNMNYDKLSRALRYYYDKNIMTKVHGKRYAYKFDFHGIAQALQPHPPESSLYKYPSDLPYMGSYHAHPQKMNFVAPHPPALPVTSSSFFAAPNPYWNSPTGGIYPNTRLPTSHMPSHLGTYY
Particulars: protein: recombinant; tags: N-terminal GST; dsDNA, one strand shown. In a few lines: as §1

The next assay concerns the target ELF1 (Homo sapiens, UniProt P32519 1-619). Particulars: protein: recombinant; tags: N-terminal GST; dsDNA, one strand shown. The procedure, abridged: as §1
For a further assay, the target named is T5, EHF (Homo sapiens, UniProt Q9NZC4 1-300).
T5 sequence: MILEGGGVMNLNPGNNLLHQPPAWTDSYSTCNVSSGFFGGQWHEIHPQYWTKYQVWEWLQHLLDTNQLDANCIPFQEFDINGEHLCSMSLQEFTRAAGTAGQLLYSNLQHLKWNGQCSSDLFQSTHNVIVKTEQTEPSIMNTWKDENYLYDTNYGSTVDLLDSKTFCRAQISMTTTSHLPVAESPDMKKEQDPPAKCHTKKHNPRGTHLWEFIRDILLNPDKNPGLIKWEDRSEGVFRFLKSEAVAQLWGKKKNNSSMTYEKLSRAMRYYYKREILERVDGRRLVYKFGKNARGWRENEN
Particulars: protein: recombinant; tags: N-terminal GST; dsDNA, one strand shown. The procedure, abridged:
as §1

The target in another assay is SPI1 (Homo sapiens, UniProt P17947 1-270). Particulars: protein: recombinant; tags: N-terminal GST; dsDNA, one strand shown. In a few lines: as §1
Another assay concerns the target SPIB (Homo sapiens, UniProt Q01892 1-262). Particulars: protein: recombinant; tags: N-terminal GST; dsDNA, one strand shown. In a few lines:
as §1

In a further assay the target is T6, ELK3 (Homo sapiens, UniProt P41970 1-407).
T6 sequence: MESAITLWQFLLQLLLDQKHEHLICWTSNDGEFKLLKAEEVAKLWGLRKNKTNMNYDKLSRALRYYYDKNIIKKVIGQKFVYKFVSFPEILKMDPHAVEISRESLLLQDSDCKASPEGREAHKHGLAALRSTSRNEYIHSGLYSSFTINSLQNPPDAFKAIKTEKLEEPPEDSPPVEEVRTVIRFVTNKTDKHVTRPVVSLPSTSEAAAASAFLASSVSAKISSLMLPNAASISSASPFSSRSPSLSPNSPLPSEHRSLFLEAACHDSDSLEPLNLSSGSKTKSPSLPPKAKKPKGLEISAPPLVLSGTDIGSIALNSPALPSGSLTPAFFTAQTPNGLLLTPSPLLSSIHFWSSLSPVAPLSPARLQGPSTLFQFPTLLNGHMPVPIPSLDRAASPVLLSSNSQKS
Particulars: protein: recombinant; tags: N-terminal GST; dsDNA, one strand shown. In a few lines:
as §1

The next assay has as its target ETV5 (Homo sapiens, UniProt P41161 1-510). Particulars: protein: recombinant; tags: N-terminal GST; dsDNA, one strand shown. In a few lines:
as §1

Another assay has as its target HSF1 (Homo sapiens, UniProt Q00613 1-529). Particulars: protein: recombinant; tags: N-terminal GST; chain copies: 3; dsDNA, one strand shown. The procedure, abridged: as §1
A further assay concerns the target T7, SPIC (Homo sapiens, UniProt Q8N5J4 1-248).
T7 sequence: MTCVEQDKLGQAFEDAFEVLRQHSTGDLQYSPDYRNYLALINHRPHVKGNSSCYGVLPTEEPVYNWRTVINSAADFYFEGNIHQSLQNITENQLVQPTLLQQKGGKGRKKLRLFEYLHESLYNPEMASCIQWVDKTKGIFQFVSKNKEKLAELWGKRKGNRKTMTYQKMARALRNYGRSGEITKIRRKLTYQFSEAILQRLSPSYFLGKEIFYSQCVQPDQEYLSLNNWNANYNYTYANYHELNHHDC
Particulars: protein: recombinant; tags: N-terminal GST; dsDNA, one strand shown. In a few lines:
as §1

In the next assay the target is ELF4 (Homo sapiens, UniProt Q99607 1-663). Particulars: protein: recombinant; tags: N-terminal GST; dsDNA, one strand shown. In a few lines: as §1
A further assay has as its target T8, ELK4 (Homo sapiens, UniProt P28324-2 1-405).
T8 sequence: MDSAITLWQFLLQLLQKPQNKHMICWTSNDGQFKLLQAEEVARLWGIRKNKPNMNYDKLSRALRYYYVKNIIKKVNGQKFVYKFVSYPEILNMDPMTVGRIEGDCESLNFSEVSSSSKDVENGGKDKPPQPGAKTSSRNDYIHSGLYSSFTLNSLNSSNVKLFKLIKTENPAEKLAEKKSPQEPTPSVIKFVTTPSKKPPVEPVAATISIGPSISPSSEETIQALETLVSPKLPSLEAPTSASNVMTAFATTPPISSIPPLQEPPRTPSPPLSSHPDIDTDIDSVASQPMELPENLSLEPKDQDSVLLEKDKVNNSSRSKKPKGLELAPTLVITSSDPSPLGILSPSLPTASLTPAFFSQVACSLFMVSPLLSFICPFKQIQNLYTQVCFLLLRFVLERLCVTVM
Particulars: protein: recombinant; tags: N-terminal GST; dsDNA, one strand shown. In a few lines: as §1

The next assay has as its target T9, ETV2 (Homo sapiens, UniProt O00321 1-342).
T9 sequence: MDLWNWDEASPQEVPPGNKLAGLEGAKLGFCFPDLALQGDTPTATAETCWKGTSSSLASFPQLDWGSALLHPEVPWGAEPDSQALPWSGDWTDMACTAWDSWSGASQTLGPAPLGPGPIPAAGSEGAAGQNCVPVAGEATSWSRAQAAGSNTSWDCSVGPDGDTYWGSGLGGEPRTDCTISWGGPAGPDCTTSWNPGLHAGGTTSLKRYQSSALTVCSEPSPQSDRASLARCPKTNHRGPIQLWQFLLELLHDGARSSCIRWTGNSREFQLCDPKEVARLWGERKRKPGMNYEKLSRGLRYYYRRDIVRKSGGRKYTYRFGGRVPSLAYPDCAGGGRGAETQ
Particulars: protein: recombinant; tags: N-terminal GST; dsDNA, one strand shown. The procedure, abridged:
as §1

A further assay has as its target CRX (Homo sapiens, UniProt O43186 1-299). Particulars: protein: recombinant; tags: N-terminal GST; dsDNA, one strand shown. The procedure, abridged: as §1
The target of the next assay is ETV1 (Homo sapiens, UniProt P50549 1-477). Particulars: protein: recombinant; tags: N-terminal GST; dsDNA, one strand shown. The procedure, abridged:
as §1

ELF1, sequence (P32519 whole entry): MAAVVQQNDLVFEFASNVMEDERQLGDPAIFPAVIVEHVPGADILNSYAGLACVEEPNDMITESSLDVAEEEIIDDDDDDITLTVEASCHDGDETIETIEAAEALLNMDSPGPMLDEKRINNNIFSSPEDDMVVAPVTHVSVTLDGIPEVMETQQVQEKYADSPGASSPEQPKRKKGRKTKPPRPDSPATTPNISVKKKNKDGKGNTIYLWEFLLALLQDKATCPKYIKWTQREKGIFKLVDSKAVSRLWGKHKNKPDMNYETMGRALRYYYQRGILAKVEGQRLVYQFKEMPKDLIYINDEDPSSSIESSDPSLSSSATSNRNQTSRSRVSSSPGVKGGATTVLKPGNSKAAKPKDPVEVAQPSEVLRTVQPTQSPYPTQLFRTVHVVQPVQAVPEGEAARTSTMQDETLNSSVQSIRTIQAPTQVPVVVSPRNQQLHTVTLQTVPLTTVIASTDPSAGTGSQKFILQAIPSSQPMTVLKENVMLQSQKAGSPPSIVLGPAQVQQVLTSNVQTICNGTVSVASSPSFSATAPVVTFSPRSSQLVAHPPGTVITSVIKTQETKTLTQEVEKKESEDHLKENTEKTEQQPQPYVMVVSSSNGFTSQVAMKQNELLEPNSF
ELF4, sequence (Q99607 whole entry): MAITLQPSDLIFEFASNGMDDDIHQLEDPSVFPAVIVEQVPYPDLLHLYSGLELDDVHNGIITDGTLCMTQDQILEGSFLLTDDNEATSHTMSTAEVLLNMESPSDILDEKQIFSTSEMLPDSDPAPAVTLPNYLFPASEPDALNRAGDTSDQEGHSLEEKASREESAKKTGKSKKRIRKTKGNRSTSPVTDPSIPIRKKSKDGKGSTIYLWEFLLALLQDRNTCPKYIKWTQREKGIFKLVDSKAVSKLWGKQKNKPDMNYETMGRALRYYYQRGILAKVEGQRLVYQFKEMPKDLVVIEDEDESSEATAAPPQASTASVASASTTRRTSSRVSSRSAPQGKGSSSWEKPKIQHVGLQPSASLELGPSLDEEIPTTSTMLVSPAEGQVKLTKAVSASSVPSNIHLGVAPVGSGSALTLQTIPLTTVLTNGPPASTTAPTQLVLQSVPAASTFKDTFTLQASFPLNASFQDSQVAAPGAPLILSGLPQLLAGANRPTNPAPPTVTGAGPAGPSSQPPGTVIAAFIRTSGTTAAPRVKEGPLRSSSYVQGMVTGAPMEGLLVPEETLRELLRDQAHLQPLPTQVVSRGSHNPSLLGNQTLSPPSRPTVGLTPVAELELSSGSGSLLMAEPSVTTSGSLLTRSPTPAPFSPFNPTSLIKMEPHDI
HSF1, sequence (Q00613 whole entry): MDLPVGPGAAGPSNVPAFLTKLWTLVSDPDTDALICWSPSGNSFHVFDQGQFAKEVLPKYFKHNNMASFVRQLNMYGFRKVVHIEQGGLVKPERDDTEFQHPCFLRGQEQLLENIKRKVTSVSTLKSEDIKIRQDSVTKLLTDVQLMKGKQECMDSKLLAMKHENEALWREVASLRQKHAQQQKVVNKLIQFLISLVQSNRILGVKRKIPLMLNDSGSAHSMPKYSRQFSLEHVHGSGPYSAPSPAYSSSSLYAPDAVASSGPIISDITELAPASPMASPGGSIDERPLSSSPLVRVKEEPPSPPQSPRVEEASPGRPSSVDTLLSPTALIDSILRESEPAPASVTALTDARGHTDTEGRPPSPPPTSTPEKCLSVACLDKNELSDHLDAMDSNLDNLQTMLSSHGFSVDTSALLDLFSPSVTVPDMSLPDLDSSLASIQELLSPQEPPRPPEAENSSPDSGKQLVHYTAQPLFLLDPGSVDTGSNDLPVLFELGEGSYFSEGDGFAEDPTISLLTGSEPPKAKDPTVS
ETV5, sequence (P41161 whole entry): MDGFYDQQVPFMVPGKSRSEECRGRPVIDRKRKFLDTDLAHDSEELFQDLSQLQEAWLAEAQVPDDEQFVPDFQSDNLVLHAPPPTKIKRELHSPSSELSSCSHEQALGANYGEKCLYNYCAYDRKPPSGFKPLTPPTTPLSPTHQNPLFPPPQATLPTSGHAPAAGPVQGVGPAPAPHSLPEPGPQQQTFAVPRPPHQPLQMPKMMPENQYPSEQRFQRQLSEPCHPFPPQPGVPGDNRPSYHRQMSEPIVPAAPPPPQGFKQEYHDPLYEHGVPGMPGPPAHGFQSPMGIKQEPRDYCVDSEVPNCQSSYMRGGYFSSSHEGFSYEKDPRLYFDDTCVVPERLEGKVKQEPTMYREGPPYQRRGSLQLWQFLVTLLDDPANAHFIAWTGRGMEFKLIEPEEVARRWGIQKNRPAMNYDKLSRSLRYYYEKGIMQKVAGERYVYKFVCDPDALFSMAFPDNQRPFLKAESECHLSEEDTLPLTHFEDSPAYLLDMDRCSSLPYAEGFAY
SPIB, sequence (Q01892 whole entry): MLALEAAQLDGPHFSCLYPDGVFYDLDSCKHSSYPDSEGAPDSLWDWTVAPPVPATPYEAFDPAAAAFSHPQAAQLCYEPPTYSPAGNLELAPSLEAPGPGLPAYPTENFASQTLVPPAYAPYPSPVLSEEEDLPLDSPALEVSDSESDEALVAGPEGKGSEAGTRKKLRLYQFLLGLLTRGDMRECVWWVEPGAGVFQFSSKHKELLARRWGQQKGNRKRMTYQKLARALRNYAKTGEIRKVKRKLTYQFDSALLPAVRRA
CRX, sequence (O43186 whole entry): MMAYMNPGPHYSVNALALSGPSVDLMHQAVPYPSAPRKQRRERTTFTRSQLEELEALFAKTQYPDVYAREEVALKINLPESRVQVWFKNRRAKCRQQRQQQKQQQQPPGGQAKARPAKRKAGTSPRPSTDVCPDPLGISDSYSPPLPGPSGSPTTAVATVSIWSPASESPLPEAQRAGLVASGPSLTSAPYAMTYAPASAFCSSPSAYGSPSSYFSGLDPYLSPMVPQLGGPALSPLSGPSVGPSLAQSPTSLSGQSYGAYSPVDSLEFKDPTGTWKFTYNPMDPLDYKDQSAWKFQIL
ETV1, sequence (P50549 whole entry): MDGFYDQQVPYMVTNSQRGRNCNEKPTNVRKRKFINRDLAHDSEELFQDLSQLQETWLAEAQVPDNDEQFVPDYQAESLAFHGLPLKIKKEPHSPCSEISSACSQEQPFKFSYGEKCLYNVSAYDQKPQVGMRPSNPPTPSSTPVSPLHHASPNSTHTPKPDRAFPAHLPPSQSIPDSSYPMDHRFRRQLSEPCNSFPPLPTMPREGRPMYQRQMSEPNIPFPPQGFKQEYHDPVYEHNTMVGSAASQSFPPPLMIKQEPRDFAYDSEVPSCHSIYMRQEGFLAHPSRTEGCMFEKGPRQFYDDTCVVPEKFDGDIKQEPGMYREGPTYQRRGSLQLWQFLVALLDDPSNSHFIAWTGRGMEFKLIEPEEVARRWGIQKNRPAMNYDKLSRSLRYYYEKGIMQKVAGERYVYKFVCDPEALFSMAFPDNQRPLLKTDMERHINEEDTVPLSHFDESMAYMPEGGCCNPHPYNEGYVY

With TTGAAC, the binding signal is 1.13 fold enrichment (6-mer frequency, TF over GST control) in the assay with FLI1; 1.1 fold enrichment (6-mer frequency, TF over GST control) with ELK1; 1.08 fold enrichment (6-mer frequency, TF over GST control) in the assay with GABPA; 1.01 fold enrichment (6-mer frequency, TF over GST control) with ERG; 1.15 fold enrichment (6-mer frequency, TF over GST control) with ELF1; 1.11 fold enrichment (6-mer frequency, TF over GST control) with EHF. For the same sequence, the binding signal with SPI1 was 1.04 fold enrichment (6-mer frequency, TF over GST control); with SPIB, 1.12 fold enrichment (6-mer frequency, TF over GST control); in the assay with ELK3, 1.12 fold enrichment (6-mer frequency, TF over GST control); with ETV5 it was 1.05 fold enrichment (6-mer frequency, TF over GST control); with HSF1, 1.02 fold enrichment (6-mer frequency, TF over GST control); with SPIC, 1.06 fold enrichment (6-mer frequency, TF over GST control). Moreover, the binding signal is 1.12 fold enrichment (6-mer frequency, TF over GST control) in the assay with ELF4; 1.32 fold enrichment (6-mer frequency, TF over GST control) with ELK4; 1.27 fold enrichment (6-mer frequency, TF over GST control) in the assay with ETV2; 1.03 fold enrichment (6-mer frequency, TF over GST control) with CRX; 1.08 fold enrichment (6-mer frequency, TF over GST control) in the assay with ETV1.

Source of the values: PMC7862700, “An all-to-all approach to the identification of sequence-specific readers for epigenetic DNA modifications on cytosine”.
